# Data reported in the supplement of paper PMC6555819.
# How the values were obtained:
# Assay in all cases: PBM binding z-score (relative to random genomic background probes); higher = stronger binding; sequences stand for … in GC…GCGATTGACAGCGTAGAATGAAGG
# [1] = tested on: RARb homodimer (NR concentration 270 nM)
# Method in brief: (§1)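 Antibodies against each partner of ligand-free nuclear receptor dimers (one per run) detected binding on custom Agilent 4×180K protein-binding microarrays after 1 h incubation. The double-stranded probes had 34-nt variable regions carrying direct-repeat seeds, single-nucleotide variants, half-site ablations and random human genomic background sequences. Binding z-scores, from regression-normalized fluorescence, use the random background probes as reference.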
# [2] = tested on: RARg:RXRa (NR concentration 270 nM, RXRa partner concentration 90 nM)
# Method in brief: as §1
# [3] = tested on: RARg homodimer (NR concentration 270 nM)
# Method in brief: as §1
# [4] = tested on: RXRa DBDmut IVT, anti-RXR (DBD mutation: RXRa K156A/R161A, NR concentration 90 nM)
# Method in brief: as §1
# [5] = tested on: RXRa homodimer (NR concentration 180 nM)
# Method in brief: as §1
# [6] = tested on: THRa:RXRa (NR concentration 90 nM, RXRa partner concentration 90 nM)
# Method in brief: as §1
# [7] = tested on: THRa homodimer (NR concentration 90 nM)
# Method in brief: as §1
# [8] = tested on: VDR homodimer (NR concentration 270 nM)
# Method in brief: as §1
Sequence,PBM binding z-score [1],PBM binding z-score [2],PBM binding z-score [3],PBM binding z-score [4],PBM binding z-score [5],PBM binding z-score [6],PBM binding z-score [7],PBM binding z-score [8]
TCTATTAGTTGATTAGGGCATCCGAAACAGCGGA,0.405,0.611,0.418,1.08,0.604,0.428,0.317,0.435
ATCGCAAGGTCGTGAGGTGAGTATACAGAAAGGC,2.13,2.76,2.38,1.62,3.06,3.33,2.41,1.55
AGTCAAAGTTCATCTAGCTAACGTAAGATATGCT,3.76,5.27,6,4.58,4.7,1.67,-0.302,4.9
GTGACTGGGGCAAAGCAGGTTACCATAAGGTTGG,1.55,1.43,1.19,-0.205,0.875,3.35,0.631,0.275
GGAACGAGGGCATTCGAGTTGGTAGCATGGCGAT,0.543,0.787,0.965,2.93,0.508,1.87,-0.702,2.2
CCTTACGGGTCACTGTCAGGTTATAGCATTTGGA,3.14,5.51,4.38,1.75,4.49,3.83,0.905,1.41
ACTAGCAGGCCAAGTTTGGGTCAATCAAACAAAG,2.11,2.43,1.43,-0.255,0.858,2.25,0.6,0.00979
